Measured values reported in PubChem BioAssay AID504700 (The Scripps Research Institute Molecular Screening Center, 2011).
Among all 340,000 compounds or so, about 270 (0.079%) were called active. Shown is part of a subset that was picked to be rich in actives. Unmarked numbers belong to inactive results.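 The calls were made as follows: active = activation above a cutoff set at the mean over all compounds plus 3 SD (cut at about 18% in these data); inactive = the rest.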 Where a SMILES comes first, the peptide text is derived from it.

Target: cAMP-dependent protein kinase catalytic subunit beta (Homo sapiens) + cAMP-dependent protein kinase type II-beta regulatory subunit (Homo sapiens) (UniProt P22694+P31323)
Sequence (P31323 whole entry, looked up, other chains not shown): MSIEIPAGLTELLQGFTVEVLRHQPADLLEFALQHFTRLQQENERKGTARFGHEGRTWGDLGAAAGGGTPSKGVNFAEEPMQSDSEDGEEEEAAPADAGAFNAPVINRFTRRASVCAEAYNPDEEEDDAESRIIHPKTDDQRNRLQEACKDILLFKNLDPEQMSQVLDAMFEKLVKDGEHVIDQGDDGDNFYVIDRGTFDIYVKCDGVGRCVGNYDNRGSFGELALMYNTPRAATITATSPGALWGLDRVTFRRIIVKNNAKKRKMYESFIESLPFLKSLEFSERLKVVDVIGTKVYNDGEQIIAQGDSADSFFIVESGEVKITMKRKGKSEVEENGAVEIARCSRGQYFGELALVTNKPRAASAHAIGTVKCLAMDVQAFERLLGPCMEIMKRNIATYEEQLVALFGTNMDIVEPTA
Test: activators of PKA-R2B holoenzyme, primary screen, biochemical, fluorescence polarization, Cy5-IP20, human (AID 504700);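 also: higher means more holoenzyme dissociation and a rise in polarization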
Conditions: PKA-R2B holoenzyme dissociation, at 11.4 µM, hits give high values, 0% DMSO only, 100% 113 µM cGMP, R2B truncated from residue 108, S112A mutant

Structure (SMILES) | activation
CCCCN1C(=O)C(CC(=O)NCc2cccs2)CC(C(=O)N2CCOCC2)=C1C (centres undefined) | 3.17%
CC1=C(C(=O)N(C)C)CC(CC(=O)NCCN2CCOCC2)C(=O)N1Cc1ccccc1 (centres undefined) | 10.5%
COc1ccccc1-c1n[nH]nc1C1=CC(=O)CC(C)(C)C1 | -8.69%
C[C@@H]1CN([C@@H](C)CO)C(=O)c2cc(Br)cnc2O[C@H]1CN(C)Cc1ccc(-c2ccccc2)cc1 | 1.42%
O=C(NCCc1cccc(F)c1)C1CC(O)CN1C(=O)Nc1ccccc1 (centres undefined) | -8.6%
O=C(CNC(=O)c1ccccc1)NCC(=O)OCC(=O)c1ccccc1 (HELM PEPTIDE1{[O=C(c1ccccc1)[*:2]].G.G.[O=C(CO[*:1])c1ccccc1]}$$$$V2.0) | 22.6% (active)
CCc1c(N=O)c(-c2ccccc2)n(O)[n+]1[O-] | -1.7%
O=C(c1ccc(F)cc1)N1CCCC(C(=O)N2CCCCC2)C1 (centres undefined) | -0.42%
C[C@H](CO)N1C[C@H](C)[C@H](CN(C)C(=O)Nc2ccc3c(c2)OCO3)Oc2ncc(Br)cc2C1=O | 6.88%
COCCCn1c(=O)/c(=C/c2ccccc2OC(C)C)s/c1=C(\C#N)C(=O)Nc1ccc(C(=O)O)cc1 | 0.06%
CC(OC(=O)c1cccc(S(=O)(=O)N2CCOCC2)c1)C(=O)NCC1CCCCC1 (centres undefined) | 12.7%
N#CCSc1ccccc1NC(=O)CN1C(=O)NC(CCc2ccccc2)C1=O (centres undefined) | 0.61%
COc1ncnc2c1ncn2CCCNCCN1CCOCC1 | 4.38%
Nc1nnn(CC(=O)N/N=C/c2ccc(O)cc2)n1 | -7.14%
CCOC(=O)c1cc(-c2sc(NC(=O)c3ccccc3)nc2C)n(Cc2ccccc2)n1 | -0.16%
CN1OC[C@@H]2CN(C(=O)c3ccc(-c4ccccc4)cc3)[C@H](c3ccc(-c4cccc(F)c4)cc3)C[C@@H]21 | -8.75%
COc1ccc(C/C(C)=N/NC(=O)c2cc(C)oc2C)cc1 | -9.63%
Cc1ccc([C@H]2C[C@H](O)[C@@H](n3cc(COC(=O)c4ccccc4)nn3)CN2C(=O)C2CCCCC2)cc1 | -12.7%
CC(C)N=C1CCCC1C(=S)SSC(=S)C1CCCC1=NC(C)C (centres undefined) | -0.99%
Cc1cccc(C)c1NC(=O)CNC(=O)c1ccc(N2CCOCC2)c([N+](=O)[O-])c1 | -5.41%
CCCc1c(C)nc2scc(-c3ccc(Cl)cc3)n2c1=O | -2.72%
COc1ccc(C(C)(C)C)cc1NC(=O)CN(C)C1=NS(=O)(=O)c2ccccc21 | -0.8%
CCCCCCNC(=O)O[C@H]1CN(C(=O)OC(C)C)N(C(=O)OC(C)C)[C@@H]2CN(S(=O)(=O)c3ccc(C)cc3)C[C@]12O | -13.6%
COc1ccc(-c2ccc3[nH]c4c(c3c2)CCN2C[C@H]3[C@H](C)ON(C)[C@H]3C[C@@H]42)cc1 | -1.96%
O=C1OCCC1=COCCCCOC=C1CCOC1=O | 3.03%
CCN(CC(=O)Nc1ccc(NC(C)=O)cc1)C(=O)C1CC(=O)N(c2ccc3c(c2)OCCO3)C1 (centres undefined) | 1.33%
CCc1cc(-c2nnn(CCC3COCCO3)c2CC)ccc1-c1cn(Cc2ccc3ccccc3c2)nn1 (centres undefined) | 2.92%

Structure (SMILES) | activation
COc1cccc(C(=O)Nc2ccc3nc4n(c(=O)c3c2)CCCCC4)c1 | -0.66%
O=Nc1c(O)cc(O)c2ccccc12 | -0.7%
C=CCOc1cccc(C2C(C(=O)c3ccc(C)o3)=C(O)C(=O)N2CCN2CCOCC2)c1 (centres undefined) | 2.21%
COc1ccc(C(=O)CSc2nnc(NC(=O)C3CC(=O)N(c4cccc(OC)c4)C3)s2)cc1 (centres undefined) | -12.2%
Cc1cc(/C=C2/SC(=O)N(CC(=O)N3CCCC3)C2=O)c(C)n1C | 2.6%
O=C(NCCS(=O)(=O)N1CCN(c2ccccc2)CC1)c1cc(=O)c2ccccc2o1 | -13.1%
C[C@H]1CN([C@@H](C)CO)C(=O)c2cc(C3=CCCCC3)cnc2O[C@@H]1CN(C)C(=O)Cc1ccccc1 | 4.23%
COc1ccc(NC(=O)CN(C)C(=O)c2cc(C)oc2C)cc1 | 7.31%
Cc1ccccc1-c1ccc2c(c1)O[C@@H](CN(C)Cc1ccc(C(=O)O)cc1)[C@@H](C)CN([C@H](C)CO)S2(=O)=O | 1.68%
O=C(NCc1nnnn1-c1ccc(Cl)cc1)c1ccc([N+](=O)[O-])o1 | -12%
C[C@H](CO)N1C[C@H](C)[C@@H](CN(C)S(=O)(=O)c2ccc(F)cc2)OCc2cnnn2CCCC1=O | -2.57%
COc1ccc(C(=O)N/N=C(\C)CC(=O)Nc2ccc(Cl)cn2)cc1 | -4.03%
COC(=O)C[C@H]1C[C@@H]2c3cc(NC(=O)Nc4ccccc4)ccc3O[C@@H]2[C@@H](CO)O1 | 6.99%
CC(=O)Nc1c(-c2ccc(C)cc2)nc2ccc(Cl)cn12 | -8.99%
O=S(=O)(NCCNS(=O)(=O)c1ccccc1)c1ccccc1 | 21.6% (active)
CCC1NC(=O)c2cccnc2-n2c1nc1ccc(C)cc1c2=O (centres undefined) | 2.84%
Cc1ccc(-c2ccc(CN3C(C)C(=O)N(Cc4cn(CCC5OCCCO5)nn4)CCS3(=O)=O)cc2)cc1 (centres undefined) | -0.73%
CC(C)(C)c1nnc(N/N=C/c2ccc(O)cc2)n(N)c1=O | 21.1% (active)
C[C@H]1NS(=O)(=O)c2cc(Cl)ccc2O[C@@H]1c1ccccc1 | -0.08%
C[C@@H]1CN([C@H](C)CO)C(=O)CCCn2nncc2CO[C@@H]1CN(C)S(=O)(=O)c1cccc(C#N)c1 | 5.67%
CC(=O)c1ccc(OCC(=O)N(C)C2CCS(=O)(=O)C2)cc1 (centres undefined) | -5.08%
COC(=O)C(Cc1c[nH]c2ccccc12)NC(=O)CCNC(=O)c1ccco1 (centres undefined) | 7.88%
O=C(O)C1=C(C(=O)O)C2CCC1C2 | 19.1% (active)
CC1(C)CC(=O)C=C(c2ccccc2CO)C1=O | -3.08%
C[C@@H]1CN([C@H](C)CO)C(=O)c2cc(-c3ccc(F)cc3)cnc2O[C@H]1CN(C)C(=O)c1ccc(F)cc1 | -10.7%
CC(C)C1CCN(C(=O)C2CCC(=O)N(C3CCCCCC3)C2)CC1 (centres undefined) | -0.9%
CNC(=O)C1CN(C(=O)c2cccc(S(=O)(=O)N3CCc4ccccc43)c2)c2ccccc2O1 (centres undefined) | 1.53%

Structure (SMILES) | activation
Cc1cc2c3ccccc3[nH]c(=O)n2n1 | -8.33%
Cc1[nH]c2ccccc2c1C(=O)C(=O)NCc1nnnn1-c1cccc(F)c1 | -2.65%
N#CCCN(C(=O)Nc1ccc(Cl)c(Cl)c1)C1CCCCC1 | 1.61%
COCC1CCCCN1C(=O)c1cc(COc2ccc(C)c(C)c2)on1 (centres undefined) | -6.78%
O=S(=O)(NCCc1ccncc1)c1ccccc1 | -6.62%
CC1(C)CC(=O)C=C(c2ccc(COC(=O)c3cc(F)cc(F)c3)cc2)C1=O | 4.64%
COc1ccc(NC(=O)N(C)C[C@H]2Oc3ncc(C#C[C@@H](C)O)cc3C(=O)N([C@H](C)CO)C[C@H]2C)cc1 | 2.12%
O=C(NCc1ccccc1)C1CNCC(C(=O)NCc2ccccc2)C1 (centres undefined) | 9%
C[C@H]1CN([C@@H](C)CO)S(=O)(=O)c2ccc(-c3cccc(F)c3)cc2O[C@@H]1CN(C)C | -5.98%
Cc1ccc(C(=O)N[C@H](C(=O)N2CCN(c3ncccn3)CC2)C(C)C)cc1 | -3.29%
Cc1cc(=O)c2ccc(NC(=O)c3ccccc3)cc2[nH]1 | 0.43%
C[C@@H]1Cn2cnc(C(=O)Nc3ccc(CNC(=O)OC(C)(C)C)cc3)c2C(=O)N1 | -0.19%
CCCCN(C(C)=O)c1ccc2c(c1)C1CC2CCN1Cc1ccccc1 (centres undefined) | 2.7%
O=C(COC(=O)Cc1ccc(Cl)cc1Cl)NCc1ccco1 | -1.41%
COc1cccc(Nc2nnc(SCC(=O)N3CC(C)OC(C)C3)s2)c1 (centres undefined) | 19.7% (active)
COc1ccc([N+](=O)[O-])cc1C1NN=C(c2cccc3ccccc23)S1 (centres undefined) | 20.8% (active)
C=CCOc1ccccc1CNn1c(C)n[nH]c1=S | 10.7%
Cc1cc(C)n2nc(C(=O)N3CCN(Cc4ccc5c(c4)OCO5)CC3)nc2n1 | -11.3%
Cc1csc(=O)n1CCC(=O)OCC(=O)Nc1ccc(N2CCOCC2)cc1 | -13.7%
CC(=O)Nc1ccc2nc(NC(=O)CS(=O)(=O)c3ccc(F)cc3)sc2c1 | -8.48%
COc1ccc(-n2c(-c3ccc(Cl)cc3)n[nH]c2=S)c(OC)c1 | 13%
N#Cc1ccccc1CN1C(=O)S/C(=C/c2cccn2-c2cccc(C(=O)O)c2)C1=O | 24.5% (active)
O=C(NCCN1CCOCC1)c1ccc2c(c1)N(Cc1cccc(Cl)c1)C(=O)c1ccccc1S2(=O)=O | -0.88%
CCCCN1C[C@H](c2ccc(Br)cc2)[C@@H](CC(=O)Nc2ccc(Br)cc2)C1=O | 2.46%
CSC1=NN(c2ccccc2)CN(c2ccccc2)N1C | 9.82%
